For some of these results: Measured potencies and affinities stand elsewhere. Active and inactive are the calls of the source. Unless noted, the rule behind the calls is not given here.
Tests used:
[1] = antimalarial activity against Dd2 strain (AID 2302;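 active = growth inhibition above 50% at the single 2 µM test dose, taken to imply half-maximal potency below 2 µM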;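 note: 0% = DMSO untreated growth and 100% = chloroquine plus artemisinin killed control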); conditions: P. falciparum Dd2 in RBCs, LDH growth readout, 72 h; at 2 µM; stronger effect = higher value
[2] = HepG2 cytotoxicity, primary screen, cytotoxicity control for P. falciparum antimalarial project, cell-based, ATP luminescence (AID 2303;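 active = inhibition above 50%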;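 note: 0% = DMSO wells and 100% = digitonin-killed cells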); conditions: HepG2 viability, 24-48 h, at 10 µM, stronger effect = higher value
[3] = biological target: L-lactate dehydrogenase (Plasmodium falciparum (isolate CDC / Honduras)) (UniProt Q27743); experiment: PfLDH activity inhibition – cell lysate, 3D7 strain, counter-screen for P. falciparum growth inhibition project (AID 2304);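 note: 0% = vehicle and 100% = reference inhibitor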; conditions: P. falciparum 3D7 crude extract, LDH APAD/NBT absorbance; at 2 µM; stronger effect = higher value
Sequence of L-lactate dehydrogenase (Plasmodium falciparum (isolate CDC / Honduras)) (Q27743 whole entry, looked up): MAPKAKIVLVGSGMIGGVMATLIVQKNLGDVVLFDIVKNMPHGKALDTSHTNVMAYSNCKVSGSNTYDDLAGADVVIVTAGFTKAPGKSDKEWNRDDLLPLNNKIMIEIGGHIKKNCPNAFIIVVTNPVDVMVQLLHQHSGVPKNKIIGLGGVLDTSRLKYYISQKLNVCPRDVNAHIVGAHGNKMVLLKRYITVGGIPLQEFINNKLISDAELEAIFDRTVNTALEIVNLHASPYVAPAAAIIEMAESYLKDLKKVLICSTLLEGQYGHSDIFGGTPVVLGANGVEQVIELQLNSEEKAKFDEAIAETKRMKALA

[4] = inhibition of 3D7 malaria parasite growth – strain 3D7 (AID 2306);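 note: 0% = DMSO wells and 100% = chloroquine plus artemisinin control wells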; conditions: P. falciparum 3D7 erythrocytic growth, LDH absorbance, 72 h; at 2 µM; stronger effect = higher value
[5] = biological target: Calcium-dependent protein kinase 1 (Plasmodium falciparum (isolate 3D7)) (UniProt P62344); experiment: PfCDPK1 kinase inhibitors, biochemical, TCAMS library (AID 1159585; cut-off not given, nearly all actives have IC50 up to about 0.98 µM;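 note: inhibitors leave more ATP so luminescence rises with inhibition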); conditions: recombinant PfCDPK1, Kinase-Glo ATP depletion luminescence
Sequence of Calcium-dependent protein kinase 1 (Plasmodium falciparum (isolate 3D7)) (P62344 whole entry, looked up): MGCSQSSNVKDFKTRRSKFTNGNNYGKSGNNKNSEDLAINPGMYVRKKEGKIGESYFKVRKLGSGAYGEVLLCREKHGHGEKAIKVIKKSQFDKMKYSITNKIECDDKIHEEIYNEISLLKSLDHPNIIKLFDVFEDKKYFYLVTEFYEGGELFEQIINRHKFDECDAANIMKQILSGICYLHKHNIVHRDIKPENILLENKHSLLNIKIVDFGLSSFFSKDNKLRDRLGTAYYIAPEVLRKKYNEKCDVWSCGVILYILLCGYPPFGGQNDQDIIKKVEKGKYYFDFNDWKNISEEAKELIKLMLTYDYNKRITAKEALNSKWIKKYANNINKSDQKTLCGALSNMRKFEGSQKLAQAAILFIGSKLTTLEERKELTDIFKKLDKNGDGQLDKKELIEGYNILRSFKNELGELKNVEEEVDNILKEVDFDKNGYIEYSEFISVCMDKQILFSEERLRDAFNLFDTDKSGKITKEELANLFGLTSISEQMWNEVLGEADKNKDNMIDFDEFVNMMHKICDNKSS

[6] = biological target: Plasmodium falciparum protein kinase 6 (PK6, PF3D7_1337100) (UniProt Q8IDW1); experiment: PfPK6 kinase inhibitors, biochemical, TCAMS library (AID 1159586); conditions: recombinant PfPK6, Kinase-Glo ATP depletion luminescence
Sequence of Plasmodium falciparum protein kinase 6 (PK6, PF3D7_1337100) (Q8IDW1 1-305): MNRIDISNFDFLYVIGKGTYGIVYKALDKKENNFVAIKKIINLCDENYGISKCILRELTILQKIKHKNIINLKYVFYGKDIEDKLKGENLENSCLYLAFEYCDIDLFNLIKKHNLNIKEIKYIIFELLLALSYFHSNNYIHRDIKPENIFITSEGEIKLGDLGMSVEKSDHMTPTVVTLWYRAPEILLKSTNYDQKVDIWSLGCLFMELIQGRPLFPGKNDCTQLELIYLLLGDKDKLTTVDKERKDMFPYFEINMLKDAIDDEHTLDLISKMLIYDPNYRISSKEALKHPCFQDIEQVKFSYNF

[7] = biological target: Protein kinase 7 (PK7), Plasmodium falciparum 3D7 (PF3D7_0213400) (UniProt Q7YTF7); experiment: inhibition of Plasmodium PK7 catalytic activity – biochemical, TCAMS antimalarial set, Kinase-Glo luminescence (AID 1159587); conditions: recombinant PfPK7, Kinase-Glo ATP depletion luminescence
Sequence of Protein kinase 7 (PK7), Plasmodium falciparum 3D7 (PF3D7_0213400) (Q7YTF7 1-343): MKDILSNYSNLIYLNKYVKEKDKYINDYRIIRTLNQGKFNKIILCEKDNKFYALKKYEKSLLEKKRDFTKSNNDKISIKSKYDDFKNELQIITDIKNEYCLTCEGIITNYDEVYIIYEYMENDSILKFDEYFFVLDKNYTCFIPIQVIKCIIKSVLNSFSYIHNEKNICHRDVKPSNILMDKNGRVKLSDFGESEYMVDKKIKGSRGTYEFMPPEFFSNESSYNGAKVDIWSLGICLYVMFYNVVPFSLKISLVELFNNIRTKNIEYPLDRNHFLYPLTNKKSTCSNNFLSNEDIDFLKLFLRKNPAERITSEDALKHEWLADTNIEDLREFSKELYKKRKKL

[8] = biological target: Calcium-dependent protein kinase 4 (Plasmodium falciparum (isolate 3D7)) (UniProt Q8IBS5); experiment: PfCDPK4 kinase inhibitors, biochemical, TCAMS library (AID 1159588; cut-off not given, nearly all actives have IC50 up to about 0.91 µM); conditions: recombinant PfCDPK4, Kinase-Glo ATP depletion luminescence
Sequence of Calcium-dependent protein kinase 4 (Plasmodium falciparum (isolate 3D7)) (Q8IBS5 whole entry, looked up): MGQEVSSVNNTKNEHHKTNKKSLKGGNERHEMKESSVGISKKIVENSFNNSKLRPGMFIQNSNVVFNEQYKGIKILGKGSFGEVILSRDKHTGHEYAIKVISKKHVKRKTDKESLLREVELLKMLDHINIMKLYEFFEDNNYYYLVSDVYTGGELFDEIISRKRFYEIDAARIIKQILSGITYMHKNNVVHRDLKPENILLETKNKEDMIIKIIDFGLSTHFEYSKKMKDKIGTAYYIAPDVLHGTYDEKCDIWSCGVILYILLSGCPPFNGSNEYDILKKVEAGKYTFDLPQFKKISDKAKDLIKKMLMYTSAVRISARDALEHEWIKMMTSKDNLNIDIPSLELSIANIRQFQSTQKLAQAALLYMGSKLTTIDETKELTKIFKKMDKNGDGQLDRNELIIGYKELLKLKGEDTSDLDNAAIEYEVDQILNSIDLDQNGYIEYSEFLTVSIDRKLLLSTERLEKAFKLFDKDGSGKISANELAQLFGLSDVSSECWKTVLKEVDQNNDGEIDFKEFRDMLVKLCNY

NC1CCCN(Cc2cccc(-c3ccc(-c4nc5ccc(C(F)(F)F)cc5[nH]4)cc3)c2)C1 (stereo not given)
active: growth inhibition [1] 96% | growth inhibition [4] 99%
inactive: inhibition [2] 47% | inhibition [3] -3% | outcome [5] | outcome [6] | outcome [7] | outcome [8]

Cn1cncc1-c1cc2c(Nc3ccc(OCc4ccccc4)cc3)ncnc2cn1
active: growth inhibition [1] 75% | growth inhibition [4] 99%
inactive: inhibition [2] -1% | inhibition [3] 4% | outcome [5] | outcome [6] | outcome [7] | outcome [8]

O=C(/C=C/c1ccc([N+](=O)[O-])cc1)N1CCC(NS(=O)(=O)c2ccc(F)cc2)CC1
inactive: growth inhibition [1] -2% | inhibition [2] -7% | inhibition [3] -10% | outcome [5] | outcome [6] | outcome [7] | outcome [8]
active: growth inhibition [4] 96%

Cc1cc(C)cc(-n2c(C)cc(C=C3SC(=Nc4ccc(Cl)cc4)NC3=O)c2C)c1
active: growth inhibition [1] 97% | growth inhibition [4] 97%
inactive: inhibition [2] 12% | inhibition [3] -7% | outcome [5] | outcome [6] | outcome [7] | outcome [8]

CC(C)c1ccc(CN2CCC(CNC(=O)c3cc(-c4cccc(C(F)(F)F)c4)cs3)C2)cc1 (stereo not given)
inactive: inhibition [2] 36% | inhibition [3] 5% | outcome [5] | outcome [6] | outcome [7] | outcome [8]
active: growth inhibition [1] 60% | growth inhibition [4] 99%

Cc1cc(-c2cccc(CNCc3ccc(F)cc3)c2)ccc1S(=O)(=O)NCCN1CCCC1
active: growth inhibition [1] 64% | growth inhibition [4] 101%
inactive: inhibition [2] 49% | inhibition [3] 4% | outcome [5] | outcome [6] | outcome [7] | outcome [8]

CCc1c(C(=O)NC2CCC(N3CCC(c4ccccc4OC)CC3)CC2)[nH]c2ccc(OC)cc12 (stereo not given)
active: growth inhibition [1] 99% | growth inhibition [4] 101%
inactive: inhibition [2] 43% | inhibition [3] -5% | outcome [5] | outcome [6] | outcome [7] | outcome [8]

CN(C(=O)c1nn(-c2ccccn2)c2nccc(-c3cccs3)c12)C1CCCCC1
active: growth inhibition [4] 87%
inactive: growth inhibition [1] 1% | inhibition [2] 4% | inhibition [3] -1% | outcome [5] | outcome [6] | outcome [7] | outcome [8]

Cc1cc(Cl)ccc1NC(=O)Nc1ccc2nccc(N3CCN(C)CC3)c2c1
inactive: inhibition [2] -1% | inhibition [3] 1% | outcome [5] | outcome [6] | outcome [7] | outcome [8]
active: growth inhibition [1] 74% | growth inhibition [4] 101%

OC1CCC(Nc2ccc3ncc(-c4ccc5ccccc5c4)n3n2)CC1 (stereo not given)
active: growth inhibition [1] 94% | inhibition [2] 52% | growth inhibition [4] 95%
inactive: inhibition [3] 3% | outcome [5] | outcome [6] | outcome [7] | outcome [8]

CC(C)(C)C1CCc2onc(C(=O)Nc3cc(Cl)ccc3O)c2C1 (stereo not given)
active: growth inhibition [1] 82% | growth inhibition [4] 98%
inactive: inhibition [2] 5% | inhibition [3] -2% | outcome [5] | outcome [6] | outcome [7] | outcome [8]

Cc1cc(-c2cccc3c(C(=O)N4CCc5cc6nccc(N7CCN8CCC[C@H]8C7)c6cc54)cccc23)cc(C)n1
active: growth inhibition [1] 76% | growth inhibition [4] 97%
inactive: inhibition [2] 13% | inhibition [3] -3% | outcome [5] | outcome [6] | outcome [7] | outcome [8]

CN(C)CCOc1ccc(-n2c(-c3nonc3N)nc3cncc(-c4ccc(F)cc4)c32)cc1
active: growth inhibition [4] 97%
inactive: growth inhibition [1] 7% | inhibition [2] 10% | inhibition [3] 5% | outcome [5] | outcome [6] | outcome [7] | outcome [8]

COc1cccc(OC2CCN(C(=O)c3cc(C(C)(C)C)nn3Cc3ccccc3)CC2)c1
active: growth inhibition [1] 98% | growth inhibition [4] 102%
inactive: inhibition [2] 3% | inhibition [3] 3% | outcome [5] | outcome [6] | outcome [7] | outcome [8]

CC1CN(Cc2cccc(F)c2)CCN1c1ccc(NC(=O)c2ccc(F)cc2)cc1 (stereo not given)
active: growth inhibition [1] 92% | growth inhibition [4] 96%
inactive: inhibition [2] -2% | inhibition [3] -2% | outcome [5] | outcome [6] | outcome [7] | outcome [8]

CCc1ccc(-c2nc3cc(NC(=O)c4cc([N+](=O)[O-])cc([N+](=O)[O-])c4)ccc3o2)cc1
inactive: growth inhibition [1] 12% | inhibition [2] 12% | inhibition [3] 2% | outcome [5] | outcome [6] | outcome [7] | outcome [8]
active: growth inhibition [4] 93%

NC(=NCCc1ccccc1Cl)c1ccc2ccccc2c1
active: growth inhibition [4] 88%
inactive: growth inhibition [1] 11% | inhibition [2] 25% | inhibition [3] -2% | outcome [5] | outcome [6] | outcome [7] | outcome [8]

CN(Cc1ccc(-c2ccc(C(F)(F)F)cc2)cc1)C(=O)Cn1c(CCc2cccc(F)c2F)nc(=O)c2ccc(N3CCN(CCN4CCCCC4)CC3)nc21
active: growth inhibition [1] 100% | inhibition [2] 100% | growth inhibition [4] 101%
inactive: inhibition [3] 5% | outcome [5] | outcome [6] | outcome [7] | outcome [8]

N#Cc1ccc(/C=C/C(=O)NCCCCCN2CCCN(C(=O)Nc3ccc(Cl)c(C(F)(F)F)c3)CC2)cc1
inactive: growth inhibition [1] 13% | inhibition [2] 28% | inhibition [3] 0% | outcome [5] | outcome [6] | outcome [7] | outcome [8]
active: growth inhibition [4] 98%

Cc1onc(-c2ccccc2)c1-c1nc(NCc2ccccc2Cl)no1
inactive: inhibition [2] 2% | inhibition [3] -3% | outcome [5] | outcome [6] | outcome [7] | outcome [8]
active: growth inhibition [1] 92% | growth inhibition [4] 99%

From PubChem BioAssay
